The values below are quoted from earlier work in PubChem BioAssay AID977611.

The campaign covered roughly 3,900 compounds. About 3,900 (100%) were called active. Cut-off not given; nearly all actives show Kd up to about 4200 µM. So high a share suggests a set chosen from earlier hits. The list shows a part of the results. *1 amine or outer side, *2 acyl side, *3 side chain or, on linkers, in order; H or OH if unused. Where a SMILES comes first, the peptide text is derived from it. Bridges are numbered along the chain shown (N, C = ends). Peptide text beside a SMILES is read from it. [ ]: non-standard residue; d: D form. The star is where a group is joined. X1 = C[C@@](/C=C/CC=[*:3])(N[*:1])C(=O)[*:2]; Orn(CH(NH2)2) = NC(N)NCCC[C@H](N)C(=O)O; Lys(Me2) = CN(C)CCCC[C@H](N)C(=O)O; Lys(Me) = CNCCCC[C@H](N)C(=O)O; S5 = C=CCCC[C@](C)(N)C(=O)O; Butyryl = CCCC(=O)*

The nature of this data set: PubChem AID 977611. To be noted: PDB protein-ligand complexes, literature Kd.

On to `CC[C@H](C)[C@H](NC(=O)[C@@H]1CCCN1C(=O)CNC(=O)[C@H](C)N)C(=O)N[C@@H](CO)C(=O)N[C@@H](CC(C)C)C(=O)N[C@@H](CC(N)=O)C(=O)N[C@@H](Cc1c[nH]c2ccccc12)C(=O)N[C@@H](Cc1ccccc1)C(=O)N[C@@H](CCC(=O)O)C(=O)N[C@@H](CCC(=O)O)C(=O)N[C@@H](CC(C)C)C(=O)N[C@@H](CO)C(=O)N[C@@H](C)C=O` (H-AGPISLNWFEELSA-aldehyde), for which, under “protein: Partner and localizer of BRCA2, PDB entry 3eu7”, the Kd is 660 nM (active).

On to `CC[C@H](C)[C@@H]1NC(=O)[C@@](C)(NC(=O)[C@H](CCC(N)=O)NC(=O)[C@@H]2CCCN2C(=O)[C@H](Cc2c[nH]c3ccccc23)NC(=O)[C@@H](N)CCCNC(N)N)CCC/C=C\C/C=C/[C@@](C)(C(=O)N[C@@H](Cc2c[nH]cn2)C(=O)N[C@H](C(=O)N[C@@H](CCCNC(N)N)C(=O)N[C@@H](CCCNC(N)N)C(=O)N[C@H](C(=O)N[C@@H](Cc2c[nH]c3ccccc23)C(=O)O)C(C)C)C(C)C)NC(=O)[C@H](CC(=O)O)NC(=O)[C@H](CC(C)C)NC1=O` (H-[Orn(CH(NH2)2)]WPQ[S5]ILD[X1]HV[Orn(CH(NH2)2)][Orn(CH(NH2)2)]VW-OH; staple (Z) 5-9), for which, where the note is “protein: Catenin beta-1, PDB entry 4djs”, the Kd was 13 nM (active).

Take H-TKQTARK(Ac)S-NH2: the Kd (protein: Protein AF-9 AF9 YEATS, PDB entry 4tmp) was 3700 nM (active).

As to `C[C@H](N)C(=O)N[C@@H](CCCN=C(N)N)C(=O)N[C@H](C(=O)N[C@@H](CCCCN)C(=O)N[C@@H](CCC(N)=O)C(=O)N[C@H](C(=O)N[C@@H](C)C(=O)N[C@@H](CCCN=C(N)N)C(=O)N[C@@H](CCCCN)C(=O)N[C@@H](CO)C(=O)N[C@H](C(=O)NCC(=O)O)[C@@H](C)O)[C@@H](C)O)[C@@H](C)O`, the Kd (protein: histone acetyltransferase Hat1p/Hat2p/H4 peptide complex, PDB entry 4psx) is 340 nM (active).

Turning to `CCCC(=O)NCCCC[C@H](NC(=O)[C@]1([C@@H](C)O)N[C@@](O)([C@@H](N)CCCN=C(N)N)O1)C(=O)N[C@@H](CCC(N)=O)C(=O)N[C@H](C(=O)N[C@@H](C)C(=O)N[C@@H](CCCN=C(N)N)C(=O)O)[C@@H](C)O` (H-[X1]K(Butyryl)QTAR-OH), where the note is “protein: NAD-DEPENDENT PROTEIN DEACETYLASE SIRTUIN-3, MITOCHONDRIAL Sirt3, PDB entry 4v1c”, the dissociation constant (Kd) is 25100 nM (active).

As for H-GCARSEG-OH, the Kd (protein: WD repeat-containing protein 5, WDR5, PDB entry 4es0) is 103 nM (active).

Take H-ARTAA-OH: the Kd (protein: WD repeat-containing protein 5 WDR5, PDB entry 4o45) is 70000 nM (active).

Turning to `C[C@H](N)C(=O)N[C@@H](CCCN=C(N)N)C(=O)N[C@H](C(=O)N[C@@H](CCCCN)C(=O)N[C@@H](CCC(N)=O)C(=O)N[C@H](C(=O)N[C@@H](C)C(=O)N[C@@H](CCCN=C(N)N)C(=O)N[C@@H](CCCCN)C(=O)N[C@@H](CO)C(=O)O)[C@@H](C)O)[C@@H](C)O`, the Kd (protein: DNA (cytosine-5)-methyltransferase 3A DNMT3A-DNMT3L, PDB entry 4u7t) was 2140 nM (active).

Consider `C[C@H](N)C(=O)N[C@@H](C)C(=O)N[C@@H](C)C(=O)N[C@@H](C)C(=O)N[C@@H](C)C(=O)N[C@@H](C)C(=O)N[C@@H](C)C(=O)N[C@@H](C)C(=O)N[C@@H](C)C(=O)N[C@@H](C)C(=O)O`, for which the Kd (protein: Transportin 1 (Trn1), PDB entry 2z5o) is 1000 nM (active).

`C[C@H](NC(=O)[C@@H](NC(=O)[C@H](CCC(N)=O)NC(=O)[C@H](CCCCN)NC(=O)[C@@H](N)[C@@H](C)O)[C@@H](C)O)C(=O)N[C@@H](CCCNC(N)N)C(=O)N[C@@H](CCCCN(C)C)C(=O)N[C@@H](CO)C(=O)O` (H-TKQTA[Orn(CH(NH2)2)][Lys(Me2)]S-OH): the Kd (protein: SAWADEE HOMEODOMAIN HOMOLOG 1, PDB entry 4iut) was 1900 nM (active).

Turning to `CNCCCC[C@H](NC(=O)[C@H](CCCNC(N)N)NC(=O)[C@H](C)NC(=O)[C@@H](NC(=O)[C@H](CCC(N)=O)NC(=O)[C@H](CCCCNC)NC(=O)[C@@H](N)[C@@H](C)O)[C@@H](C)O)C(=O)N[C@@H](CO)C(=O)N[C@H](C(=O)O)[C@@H](C)O` (H-T[Lys(Me)]QTA[Orn(CH(NH2)2)][Lys(Me)]ST-OH), the Kd (protein: SAWADEE HOMEODOMAIN HOMOLOG 1, PDB entry 4iuv) is 1900 nM (active).

With `CNCCCC[C@H](NC(=O)[C@H](CCCNC(N)N)NC(=O)[C@H](C)NC(=O)[C@@H](NC(=O)[C@H](CCC(N)=O)NC(=O)[C@H](CCCCN)NC(=O)[C@@H](N)[C@@H](C)O)[C@@H](C)O)C(=O)N[C@@H](CO)C(=O)O` (H-TKQTA[Orn(CH(NH2)2)][Lys(Me)]S-OH), the Kd (protein: SAWADEE HOMEODOMAIN HOMOLOG 1, PDB entry 4iuu) was 2220 nM (active).

In the case of `CC(C)C[C@H](NC(=O)[C@H](CCCNC(N)N)NC(=O)[C@@H](NC(=O)[C@H](CC(=O)O)NC(=O)[C@@H](N)CCC(N)=O)[C@@H](C)O)C(=O)O` (HELM PEPTIDE1{Q.D.T.[NC(N)NCCC[C@H](N[*:1])C(=O)[*:2]].L}$$$$V2.0), the Kd reads like this: (protein: Na(+)/H(+) exchange regulatory cofactor NHE-RF1, PDB entry 2m0u) 365 nM (active); (protein: Na(+)/H(+) exchange regulatory cofactor NHE-RF1, PDB entry 2m0v) 1080 nM (active).
